Experimental data published in the supplement of paper PMC4709259.
Structures can show the parent of a compound that is named as a salt. ± gives the standard deviation.

Key:
[1] = test system: Jurkat; assay: mean cell size (FSC-A) relative to DMSO control (fraction of control); higher = larger cells; conditions: 48 h
How it was run: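 Jurkat cells at 600 cells/µl were incubated for 1 h and then treated for 48h with the Enzo Screen-Well FDA Approved Drug Library v2.0 at 25µM, with DMSO at 0.9% (v/v) final. Compounds that reduced counts below 20% of controls were retested in 10-fold dilutions down to 25nM. Cell count and mean cell size, taken as forward scatter area, were measured by flow cytometry relative to solvent-only controls. Each plate carried 6-12 controls, and values are means of 3 biological replicates.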

[2] = test system: Jurkat; assay: cell count relative to DMSO control (fraction of control); higher = more cells (less growth inhibition); conditions: 48 h

Row | SMILES | mean cell size [1] | cell count [2]
1 | Clc1ccc(CO/N=C(\Cn2ccnc2)c2ccc(Cl)cc2Cl)c(Cl)c1 [Oxiconazole Nitrate] (concentration: 25 µM) | 0.933 ± 0.016 | 0.87 ± 0.18
2 | Nc1nc(Cl)nc2c1ncn2[C@H]1C[C@H](O)[C@@H](CO)O1 [Cladribine] (concentration: 250 nM) | 1.17 ± 0.034 | 0.268 ± 0.024
3 | C[C@@H](NCCCc1cccc(C(F)(F)F)c1)c1cccc2ccccc12 [Cinacalcet·HCl] (concentration: 25 µM) | 1.03 ± 0.051 | 0.577 ± 0.089
4 | CCCc1nc(C(C)(C)O)c(C(=O)O)n1Cc1ccc(-c2ccccc2-c2nnn[nH]2)cc1 [Olmesartan] (concentration: 25 µM) | 0.97 ± 0.034 | 1.16 ± 0.1
5 | CCOC(=O)C1=C[C@@H](OC(CC)CC)[C@H](NC(C)=O)[C@@H](N)C1 [Oseltamivir Phosphate] (concentration: 25 µM) | 0.932 ± 0.023 | 0.939 ± 0.075
6 | CC(=O)Nc1nnc(S(N)(=O)=O)s1 [Acetazolamide] (concentration: 25 µM) | 1.04 ± 0.061 | 0.755 ± 0.054
7 | CN1CCC[C@@H]1CCO[C@](C)(c1ccccc1)c1ccc(Cl)cc1 [Clemastine Fumarate] (concentration: 25 µM) | 0.985 ± 0.024 | 0.24 ± 0.04
8 | COC(=O)CCC(=O)CN [Methyl Aminolevulinate·HCl] (concentration: 25 µM) | 0.99 ± 0.033 | 0.739 ± 0.074
9 | CC1(C)S[C@@H]2[C@H](NC(=O)Cc3ccccc3)C(=O)N2[C@H]1C(=O)O [Penicillin G Potassium (Benzylpenicillin)] (concentration: 25 µM) | 0.948 ± 0.019 | 0.934 ± 0.041
10 | COc1cc([C@@H]2c3cc4c(cc3[C@@H](O[C@@H]3O[C@@H]5CO[C@@H](c6cccs6)O[C@H]5[C@H](O)[C@H]3O)[C@H]3COC(=O)[C@H]23)OCO4)cc(OC)c1O [Teniposide] (concentration: 25 nM) | 1.25 ± 0.033 | 0.478 ± 0.044
11 | COc1cc(C(C)=O)ccc1OCCCN1CCC(c2noc3cc(F)ccc23)CC1 [Iloperidone] (concentration: 25 µM) | 0.954 ± 0.031 | 0.734 ± 0.088
12 | CC1=C(/C=C/C(C)=C/C=C/C(C)=C\C(=O)O)C(C)(C)CCC1 [Isotretinoin (13-Cis-Retinoic Acid)] (concentration: 25 µM) | 0.864 ± 0.03 | 1.02 ± 0.11
13 | Nc1ccn([C@@H]2O[C@H](CO)[C@@H](O)[C@@H]2O)c(=O)n1 [Cytarabine] (concentration: 25 nM) | 1.18 ± 0.05 | 0.297 ± 0.088
14 | Cc1onc(-c2c(Cl)cccc2Cl)c1C(=O)N[C@@H]1C(=O)N2[C@@H]1SC(C)(C)[C@@H]2C(=O)O [Dicloxacillin·Na Salt Monohydrate] (concentration: 25 µM) | 0.939 ± 0.0097 | 1.07 ± 0.06
15 | CN[C@@H]1[C@H](O)[C@H](NC)[C@H]2O[C@@]3(O)C(=O)C[C@@H](C)O[C@H]3O[C@@H]2[C@H]1O [Spectinomycin·HCl Pentahydrate] (concentration: 25 µM) | 1.05 ± 0.014 | 0.941 ± 0.16
16 | CN(CCOc1ccc(CC2SC(=O)NC2=O)cc1)c1ccccn1 (stereo not drawn) [Rosiglitazone] (concentration: 25 µM) | 0.996 ± 0.063 | 0.718 ± 0.069
17 | Nc1ccc(C(=O)NCC(=O)O)cc1 [Aminohippurate·Na] (concentration: 25 µM) | 0.995 ± 0.044 | 0.792 ± 0.089
18 | CC(=O)c1ccc(S(=O)(=O)NC(=O)NC2CCCCC2)cc1 [Acetohexamide] (concentration: 25 µM) | 1.02 ± 0.063 | 0.723 ± 0.068
19 | CC1=C(/C=C/C(C)=C/C=C/C(C)=C/C(=O)O)C(C)(C)CCC1 [Tretinoin] (concentration: 25 µM) | 0.88 ± 0.031 | 1.02 ± 0.11
20 | CCCOc1ccc(C(=O)OCCN(CC)CC)cc1N [Proparacaine·HCl] (concentration: 25 µM) | 1.06 ± 0.046 | 1.07 ± 0.05
21 | CN1CCC(=C2c3ccccc3C=Cc3ccccc32)CC1 [Cyproheptadine·HCl Sesquihydrate] (concentration: 25 µM) | 0.935 ± 0.027 | 0.762 ± 0.049
22 | Cc1ccc(C(=O)c2ccc(CC(=O)O)n2C)cc1 [Tolmetin·Na] (concentration: 25 µM) | 0.964 ± 0.035 | 0.912 ± 0.11
23 | OC[C@H]1O[C@@H](n2cnc3c2N=CNC[C@H]3O)C[C@@H]1O [Pentostatin] (concentration: 25 µM) | 0.959 ± 0.029 | 1.14 ± 0.024
24 | O=C1O[C@H]([C@@H](O)CO)C(O)=C1O [L-Ascorbic Acid] (concentration: 25 µM) | 1 ± 0.029 | 0.836 ± 0.068
